Common to all, as to conditions: concentration: 1 μM, replicates: in singlicate; n = 1
The subject of assay [1] is STK36.
Assay [2] deals with STK39.
Assay [3] relates to SYK.
Assay [4] relates to SgK110.
In assay [5] the test system is T1, TAK1.
T1 construct: gene MAP3K7

Assay [6] deals with TAOK1.
The test system of assay [7] is TAOK2.
The subject of assay [8] is TAOK3.
The subject of assay [9] is TBK1.
Assay [10] has as its system TEC.
Assay [11] has as its system TESK1.
The test system of assay [12] is TGFBR1.
Assay [13] relates to TGFBR2.
The subject of assay [14] is TIE1.
In assay [15] the test system is T2, TIE2.
T2 construct: gene TEK

Assay [16] concerns TLK1.
In assay [17] the test system is TLK2.
The test system of assay [18] is TNIK.
Assay [19] deals with TNK1.
The test system of assay [20] is TNK2.
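Further: KINOMEscan kinase panel screen.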

Consider `O=C(Nc1n[nH]c2nc(-c3ccccc3)ccc12)C1CC1` [SB-708999], for which the “%Inh” value in assay [1] came to 8%; in [2] it was 0%; in [3] it was 0%; in assay [4] it was 0%; in assay [5], 0%; in assay [6], 40%. Further, the “%Inh” value is on record as 0% in [7]; 7% in [8]; 8% in assay [9]; 0% in assay [10]; 17% in assay [11]; 0% in assay [12]. The “%Inh” value in assay [13] worked out at 0%; in assay [14] it was 15%; in assay [15], 3%; in [16], 0%; in assay [17] it was 0%; in [18], 79%. The “%Inh” value in assay [19] is on record as 0%; in [20], 2%.

With `CCn1c(-c2nonc2N)nc2c(-c3ccccc3)ncc(OCCCN)c21.O=C(O)C(F)(F)F.O=C(O)C(F)(F)F` [GSK260205], the “%Inh” value came out at 0% in assay [1]; 7% in assay [2]; 19% in assay [3]; 0% in [4]; 0% in assay [5]; 0% in assay [6]. Further, the “%Inh” value in assay [7] was 0%; in assay [8] it was 0%; in assay [9], 5%; in [10] it was 0%; in [11], 0%; in assay [12], 76%. Moreover, the “%Inh” value in assay [13] stood at 0%; in [14] it was 70%; in assay [15] it was 41%; in assay [16], 1%; in [17], 0%; in [18], 85%. The “%Inh” value in [19] is 1%; in assay [20] it was 8%.

As for `Cc1nn2c(=O)cc(N3CCO[C@H](C)C3)nc2n1Cc1cccc(Cl)c1Cl` [GSK2373693], the “%Inh” value in assay [1] is on record as 0%; in [2] it was 5%; in assay [3], 19%; in assay [4] it was 0%; in assay [5], 0%; in assay [6] it was 0%. Also, the “%Inh” value in assay [7] is 0%; in [8], 3%; in assay [9], 0%; in assay [10], 2%; in [11] it was 20%; in assay [12], 0%. The “%Inh” value came out at 8% in [13]; 15% in assay [14]; 2% in assay [15]; 0% in assay [16]; 0% in assay [17]; 0% in [18]. In addition, the “%Inh” value in [19] worked out at 0%; in assay [20], 10%.

In the case of `COc1cccc(C2=C(Nc3cccc(O)c3)C(=O)NC2=O)c1` [SB-390771], the “%Inh” value in assay [1] is on record as 0%; in assay [2], 8%; in assay [3], 22%; in assay [4], 18%; in [5] it was 100%; in assay [6], 10%. Further, the “%Inh” value in [7] was determined as 36%; in assay [8], 9%; in assay [9] it was 30%; in assay [10], 7%; in assay [11] it was 34%; in assay [12], 19%. Besides, the “%Inh” value in [13] is 0%; in assay [14], 0%; in [15], 0%; in assay [16], 29%; in assay [17], 33%; in assay [18], 0%. Moreover, the “%Inh” value in [19] is reported as 0%; in [20], 15%.

On to `Cl.O=C(Nc1ccc(Oc2ccc3[nH]c(NC(=O)c4ccco4)nc3c2)cc1)Nc1cc(C(F)(F)F)ccc1F` [GW683134], for which the “%Inh” value in [1] was determined as 0%; in assay [2], 12%; in assay [3], 31%; in assay [4], 0%; in assay [5] it was 89%; in assay [6] it was 0%. Further, the “%Inh” value in assay [7] is 0%; in assay [8], 0%; in [9], 0%; in assay [10], 13%; in assay [11], 36%; in assay [12], 0%. The “%Inh” value was 0% in assay [13]; 100% in assay [14]; 99.8% in [15]; 0% in [16]; 3% in assay [17]; 0% in [18]. Further, the “%Inh” value was found to be 56% in assay [19] and 8% in [20].

For `Nc1ncc(-c2cn[nH]c2)c2scc(-c3ccc4c(c3)CCN4C(=O)Cc3ccccc3)c12` [GSK2593067], the “%Inh” value came to 0% in assay [1]; 0% in assay [2]; 25% in assay [3]; 0% in [4]; 0% in assay [5]; 0% in assay [6]. Also, the “%Inh” value was found to be 0% in assay [7]; 0% in assay [8]; 1% in assay [9]; 4% in assay [10]; 59% in assay [11]; 0% in [12]. The “%Inh” value in assay [13] turned out to be 0%; in [14] it was 97.4%; in assay [15], 83%; in assay [16], 0%; in assay [17], 0%; in [18], 69%. For the same molecule, the “%Inh” value in assay [19] worked out at 45%; in assay [20], 79%.

In the case of `O=C(Nc1n[nH]c2nc(-c3ccccc3O)ccc12)C1CC1` [SB-711880], the “%Inh” value in assay [1] worked out at 0%; in assay [2] it was 0%; in assay [3], 0%; in [4], 0%; in assay [5], 9%; in assay [6], 9%. Further, the “%Inh” value in [7] turned out to be 0%; in [8], 0%; in assay [9], 27%; in assay [10], 63%; in assay [11], 0%; in assay [12], 0%. Moreover, the “%Inh” value in assay [13] is 0%; in [14], 16%; in assay [15], 0%; in assay [16], 22%; in [17], 0%; in assay [18], 79%. Moreover, the figures for the “%Inh” value in [19] and in assay [20] were 20% and 0%, respectively.

For the molecule `NCCC(NC(=O)c1cc(Br)c(-c2ccnc3[nH]ccc23)s1)c1ccccc1.O=C(O)C(F)(F)F.O=C(O)C(F)(F)F` (stereo not shown) [GSK1307810], the “%Inh” value is 0% in assay [1]; 5% in assay [2]; 18% in assay [3]; 70% in [4]; 51% in assay [5]; 48% in assay [6]. The “%Inh” value in assay [7] is reported as 10%; in [8], 0%; in [9], 5%; in assay [10], 0%; in [11] it was 6%; in assay [12] it was 3%. For the same molecule, the “%Inh” value in [13] amounted to 0%; in assay [14], 73%; in assay [15] it was 0%; in assay [16], 23%; in [17] it was 0%; in assay [18], 52%. Also, the “%Inh” value in assay [19] is 0%; in assay [20], 9%.

Values taken from article PMC5540273 (PLoS ONE, 2017).
